# Test results published in PubChem BioAssay (Tox21).
# Active and inactive are the calls of the source. A call without a number means that no potency is given here. Calls come from the whole dose curve; as a rule, active = well fitted activation curve with a large enough effect in the repeat runs; inconclusive = weak or mixed curves; inactive = flat fitted curve, though single readings scatter.
# Target: KiSS-1 receptor (Homo sapiens) (UniProt Q969F8)
# Test: Human kisspeptin (KISS1R) small molecule agonists, calcium flux assay in KISS1R-HEK293 cells (AID 1920064)
# Conditions: KISS1R-HEK293, calcium flux fluorescence, agonist; series mostly up to 76.8 µM
# Excerpt: National Center for Advancing Translational Sciences [NCATS]
# Division of Preclinical Innovation [DPI]
# U.S. Environmental Protection Agency [EPA]
# National Institutes of Environmental Health Sciences [NIEHS]
# National Toxicology Program [NTP]
# U.S. Food and Drug Administration [FDA]
# Kisspeptin and its receptor KISS1R play key roles in mammalian reproduction due to their involvement in the onset of puberty and control of the hypothalamic-pituitary-gonadal axis such as regulates GnRH release from the hypothalamus. The kisspeptin/KISS1R system also plays a direct role in peripheral organs (including the ovary, testis, uterus, and placenta) and is implicated in reproductive diseases such as miscarriage and polycystic ovary syndrome (PCOS). Abnormal KISS1R activity is associated with abnormal puberty, infertility, endometriosis, and hormone-dependent tumors. The KISS1 receptor (KISS1R, also called GPR54), a G-protein-coupled receptor (GPCR), acts (through phospholipase C) to increase intracellular inositol trisphosphate and then release intracellular calcium stores. Cell-based KISS1R-HEK293 assay is using HEK293 cells that have been genetically engineered to express the human KISS1R, which activity can be measured by calcium signaling. A compound/drug can activate (agonist) KISS1R that can be monitored by levels of intracellular calcium.
# KISS1R-HEK293 cells developed by Codex Corp contain human KISS1R gene, which was stably integrated into HEK 293 cells. The compound activation can be detected by fluorescence intensity via calcium flux assay. This cell line has been used to screen the Tox21 10K compound library to identify agonists of KISS1R.
# KISS1R-Hek293 cells were dispensed at 1500 cells/4uL/well in 1536-well black wall/clear bottom plates using a multidrop dispenser. After the assay plates were incubated at a 37 C/5% CO2 incubator for 18 hours, 4 microL of Calcium Dye Solution was added to each well. The plates were incubated at 37 C for 1 hour. And then 23 nL of compounds dissolved in DMSO, positive controls, or DMSO only was transferred to the assay plate by a pin tool station. The fluorescence intensity in the plates was measured using FDSS 7000EX kinetic plate reader with a filter set of Ex/Em=480/540 for 3 min at 1 sec intervals. Each test compound was measured at 15 concentrations and in triplicates.
# Sequence of KiSS-1 receptor (Homo sapiens) (Q969F8 whole entry, looked up): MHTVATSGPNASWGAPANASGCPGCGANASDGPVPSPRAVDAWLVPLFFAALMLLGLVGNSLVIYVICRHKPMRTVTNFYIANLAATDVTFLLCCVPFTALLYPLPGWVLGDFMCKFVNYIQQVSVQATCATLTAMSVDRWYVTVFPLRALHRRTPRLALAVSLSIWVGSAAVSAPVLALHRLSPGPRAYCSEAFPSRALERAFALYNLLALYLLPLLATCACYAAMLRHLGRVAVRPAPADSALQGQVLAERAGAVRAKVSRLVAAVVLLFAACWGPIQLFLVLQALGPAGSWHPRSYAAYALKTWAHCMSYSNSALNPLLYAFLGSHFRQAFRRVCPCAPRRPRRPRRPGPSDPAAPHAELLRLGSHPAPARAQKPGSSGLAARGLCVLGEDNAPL
row,SMILES,Potency
1,NC1CCCCC1N (stereo not given),inactive
2,CN(C)c1ccc(C(=N)c2ccc(N(C)C)cc2)cc1,inactive
3,Cc1ccc(C(=O)C(=O)O)cc1C,inactive
4,CC(C)CCCCCCc1ccc(O)cc1,inactive
5,CC(C)(c1cc(Br)c(OCC(Br)CBr)c(Br)c1)c1cc(Br)c(OCC(Br)CBr)c(Br)c1 (stereo not given),inactive
6,OCc1ccccc1O,inactive
7,Cc1occc1S,inactive
8,CCOc1ccccc1OCC,inactive
9,CC12CCC(C(=O)C1=O)C2(C)C (stereo not given),inactive
10,O=C(O[C@@H]1Cc2c(O)cc(O)cc2O[C@@H]1c1cc(O)c(O)c(O)c1)c1cc(O)c(O)c(O)c1,inactive
11,c1c[nH]cn1,inactive
12,Cl/C(=C\n1cncn1)c1ccc(Cl)cc1Cl,inactive
13,C1=COCCC1,inactive
14,Cc1ccccc1S(N)(=O)=O,inactive
15,Nc1ncnc2c1ncn2[C@@H]1O[C@H](COP(=O)(O)O)[C@@H](O)[C@H]1O,inactive
16,CCCC1O[C@@H]2C[C@H]3[C@@H]4CCC5=CC(=O)C=C[C@]5(C)[C@H]4[C@@H](O)C[C@]3(C)[C@]2(C(=O)CO)O1 (stereo not given in full),inactive
17,CC(O)CCCCn1c(=O)c2c(ncn2C)n(C)c1=O (stereo not given),inactive
18,CCNc1cc(O)ccc1C,inactive
19,CN(CCOc1ccc(CC2SC(=O)NC2=O)cc1)c1ccccn1 (stereo not given),inactive
20,Cc1ccc2c(c1)OCC(=O)CO2,inactive

row,SMILES,Potency
1,Cc1cccnc1,inactive
2,CCOc1ccc(N)c([N+](=O)[O-])c1,inactive
3,C=CCn1cc[n+](C)c1,inactive
4,CC(C)CNCC(C)C,inactive
5,O=C1OC(CN2CCOCC2)CN1/N=C/c1ccc([N+](=O)[O-])o1 (stereo not given),inactive
6,C=CC(C)(O)CC/C=C(\C)CC (stereo not given),inactive
7,C/C(=C(\CCO)SS/C(CCO)=C(\C)N(C=O)Cc1cnc(C)nc1N)N(C=O)Cc1cnc(C)nc1N,inactive
8,O=C(O)c1cc2ccccc2nc1C(=O)O,inactive
9,O=c1[nH]c2cc(C(F)(F)F)c(N3CCOCC3)cc2n(CP(=O)(O)O)c1=O,inactive
10,CCOC(=O)CC(C)=O,inactive
11,CO[C@@]1(NC(=O)C(C(=O)O)c2ccc(O)cc2)C(=O)N2C(C(=O)O)=C(CSc3nnnn3C)CO[C@@H]21 (stereo not given in full),inactive
12,Fc1c(F)c(F)c(Br)c(F)c1F,inactive
13,CCCCCCCCCCCCCCCCCCOCC(O)CO (stereo not given),inactive
14,OCC(CO)(CBr)CBr,inactive
15,OCCN1CCN(CCCN2c3ccccc3C=Cc3ccccc32)CC1,inactive
16,C#C[C@]1(O)CC[C@H]2[C@@H]3CCC4=CC(=O)CC[C@@H]4[C@H]3CC[C@@]21C,inactive
17,CC(C)(C)c1ccc(S)cc1,inactive
18,CC#N,inactive
19,NC(=O)Nc1ccccc1,inactive
20,OC[C@H]1O[C@@H]2O[C@H]3[C@H](O)[C@@H](O)[C@@H](O[C@H]4[C@H](O)[C@@H](O)[C@@H](O[C@H]5[C@H](O)[C@@H](O)[C@@H](O[C@H]6[C@H](O)[C@@H](O)[C@@H](O[C@H]7[C@H](O)[C@@H](O)[C@@H](O[C@H]1[C@H](O)[C@H]2O)O[C@@H]7CO)O[C@@H]6CO)O[C@@H]5CO)O[C@@H]4CO)O[C@@H]3CO,inactive
